This is an account of results in article PMC7826789 (International Journal of Molecular Sciences, 2021).

Among the test systems are RET(V804M); RET; RIOK1; RIOK2; RIOK3; RIPK1; RIPK2; RIPK4; ROCK1; ROCK2; ROS1.
Holding throughout (details): Compound Concentration (nM):1000
Another test deals with T1, RIPK5.
T1 construct: gene DSTYK

Test [1] concerns RPS6KA4(Kin.Dom.1-N-terminal).
Test [2] has as its system RPS6KA4(Kin.Dom.2-C-terminal).
Test [3] concerns RPS6KA5(Kin.Dom.1-N-terminal).
Test [4] concerns RPS6KA5(Kin.Dom.2-C-terminal).
Test [5] concerns T2, RSK1(Kin.Dom.1-N-terminal).
T2 construct: gene RPS6KA1

Test [6] relates to T3, RSK1(Kin.Dom.2-C-terminal).
T3 construct: gene RPS6KA1

Test [7] has as its system T4, RSK2(Kin.Dom.1-N-terminal).
T4 construct: gene RPS6KA3

Test [8] deals with T5, RSK2(Kin.Dom.2-C-terminal).
T5 construct: gene RPS6KA3
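Further: KINOMEscan scanMAX binding as percent activity remaining versus control; lower means stronger binding.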

On to `CCS(=O)(=O)c1ccc(OC)c(Nc2ncc(-c3cccc(OC)c3)o2)c1` [GW580509X], for which the “Percent Control” value in the test on RET(V804M) turned out to be 75%; in the test with RET, 55%; in the test with RIOK1, 100%; with RIOK2, 82%; in the test on RIOK3, 98%; in the test on RIPK1 it was 100%. Moreover, the “Percent Control” value in the test with RIPK2 was 88%; in the test with RIPK4 it was 90%; in the test with RIPK5 it was 91%; in the test with ROCK1 it was 100%; in the test with ROCK2, 88%; in the test with ROS1, 92%. Besides, the “Percent Control” value in test [1], in test [2], in test [3], in test [4], in test [5] and in test [6] was 100% each time. Besides, the “Percent Control” value in test [7] and in test [8] was 100% each time.

For `NS(=O)(=O)c1ccc(Nc2ncc(-c3ccccc3)o2)cc1` [GW572399X], the “Percent Control” value in the test with RET(V804M) is 100%; in the test with RET it was 100%; with RIOK1, 73%; in the test on RIOK2, 100%; in the test with RIOK3 it was 89%; in the test on RIPK1 it was 100%. The “Percent Control” value is recorded as 100% with RIPK2; 100% in the test with RIPK4; 94% in the test on RIPK5; 85% with ROCK1; 91% with ROCK2; 100% in the test on ROS1. The “Percent Control” value in [1] is 100%; in test [2] it was 89%; in [3], 100%; in [4], 100%; in [5], 100%; in test [6], 100%. Besides, the “Percent Control” value in test [7] and in test [8] was 98% throughout.

On to `CN1CCN(C(=O)c2ccc(NC(=O)Nc3ccc(N(C)c4ccnc(Nc5ccc(CS(C)(=O)=O)cc5)n4)cc3)cc2)CC1.Cl` [GW830263A], for which the “Percent Control” value amounted to 0.5% with RET(V804M); 0% in the test on RET; 2.2% in the test with RIOK1; 21% with RIOK2; 0% with RIOK3; 100% in the test with RIPK1. Also, the “Percent Control” value in the test with RIPK2 came out at 94%; in the test on RIPK4, 57%; in the test on RIPK5 it was 5.4%; in the test on ROCK1, 17%; with ROCK2, 1.5%; in the test on ROS1, 57%. For the same compound, the “Percent Control” value in test [1] was 82%; in test [2], 74%; in test [3], 100%; in test [4], 87%; in [5] it was 100%; in [6] it was 93%. Besides, the “Percent Control” value in [7] was 57%; in test [8], 86%.

Regarding `COc1ccccc1-c1cc(/C=C2\C(=O)Nc3ncc(Br)cc32)cc(Br)c1O` [GW442130X], the “Percent Control” value is on record as 100% in the test with RET(V804M); 100% in the test with RET; 100% in the test on RIOK1; 17% with RIOK2; 100% with RIOK3; 100% in the test on RIPK1. In addition, the “Percent Control” value in the test on RIPK2 stood at 100%; with RIPK4 it was 100%; with RIPK5, 100%; in the test with ROCK1, 96%; in the test on ROCK2 it was 82%; with ROS1, 95%. For the same compound, the “Percent Control” value was 100% in test [1]; 68% in [2]; 76% in test [3]; 46% in test [4]; 100% in test [5]; 58% in [6]. For the same compound, the “Percent Control” value was 100% in test [7] and 79% in [8].

With `COc1ccc(COc2ccc(Cc3cnc(N)nc3N)cc2OC)cc1` [GW632580X], the “Percent Control” value with RET(V804M) is 100%; in the test on RET, 100%; with RIOK1, 56%; in the test with RIOK2, 100%; in the test with RIOK3, 65%; with RIPK1 it was 95%. In addition, the “Percent Control” value is recorded as 98% in the test on RIPK2; 84% in the test with RIPK4; 97% in the test on RIPK5; 100% in the test on ROCK1; 95% in the test with ROCK2; 82% with ROS1. Moreover, the “Percent Control” value in [1] is 100%; in [2], 77%; in test [3], 97%; in [4] it was 87%; in test [5], 100%; in [6] it was 100%. Also, the “Percent Control” value in test [7] and in test [8] was 100% in each case.

Regarding `NS(=O)(=O)c1ccc(N/N=C2\C(=O)Nc3ccc(-c4cnco4)cc32)cc1` [GW276655], the “Percent Control” value was determined as 92% with RET(V804M); 82% in the test with RET; 27% with RIOK1; 69% with RIOK2; 51% in the test on RIOK3; 76% with RIPK1. The “Percent Control” value in the test on RIPK2 amounted to 84%; in the test on RIPK4 it was 87%; in the test on RIPK5 it was 68%; in the test with ROCK1 it was 8.8%; in the test with ROCK2, 2.5%; in the test on ROS1, 96%. Further, the “Percent Control” value in [1] was 65%; in [2] it was 94%; in test [3], 97%; in test [4] it was 39%; in test [5], 100%; in [6], 100%. Besides, the “Percent Control” value in [7] and in [8] was 79% in each case.

For the compound `COc1cc(/C=N/Nc2ncnc3[nH]ncc23)ccc1O` [GW578748X], the “Percent Control” value in the test with RET(V804M) is given as 77%; with RET it was 5.9%; in the test on RIOK1 it was 47%; in the test with RIOK2, 8.9%; in the test with RIOK3 it was 46%; in the test on RIPK1, 100%. The “Percent Control” value with RIPK2 is on record as 100%; with RIPK4 it was 6.9%; in the test with RIPK5, 75%; in the test on ROCK1, 63%; in the test with ROCK2, 33%; in the test with ROS1 it was 96%. The “Percent Control” value in [1] is 100%; in [2], 5.5%; in test [3], 100%; in [4] it was 91%; in [5], 100%; in test [6] it was 100%. Besides, the “Percent Control” value was 72% in test [7] and 93% in [8].

As to `Cl.c1ccc(Cc2nc3ccc(Nc4ncnc5ccccc45)cc3[nH]2)cc1` [GR269666A], the “Percent Control” value in the test on RET(V804M) is reported as 100%; in the test with RET, 100%; with RIOK1 it was 100%; with RIOK2, 88%; in the test on RIOK3, 100%; in the test on RIPK1, 100%. Besides, the “Percent Control” value in the test with RIPK2 is on record as 67%; with RIPK4, 98%; in the test on RIPK5, 98%; in the test with ROCK1 it was 100%; in the test with ROCK2 it was 98%; with ROS1, 76%. For the same compound, the “Percent Control” value in [1], in test [2], in test [3], in test [4], in test [5] and in test [6] was 100% in each case. In addition, the “Percent Control” value in test [7] was 100%; in test [8], 97%.

As for `COc1cc2ncnc(Nc3ccc4c(cnn4Cc4ccccc4)c3)c2cc1OC.Cl` [GW282449A], the “Percent Control” value in the test on RET(V804M) was 100%; in the test with RET, 75%; in the test with RIOK1 it was 97%; in the test on RIOK2 it was 88%; in the test with RIOK3, 100%; with RIPK1, 100%. Moreover, the “Percent Control” value came out at 27% in the test on RIPK2; 100% in the test with RIPK4; 71% in the test on RIPK5; 94% with ROCK1; 100% in the test with ROCK2; 89% in the test on ROS1. The “Percent Control” value in test [1] is 42%; in [2], 93%; in test [3] it was 84%; in test [4], 100%; in test [5] it was 100%; in [6] it was 100%. The “Percent Control” value in [7] was 100%; in test [8] it was 99%.

Take `C/C(Nc1ccc(S(N)(=O)=O)cc1)=C1/C(=O)Nc2ccccc21` [GW335962X]: the “Percent Control” value in the test with RET(V804M) is given as 100%; in the test with RET, 96%; in the test with RIOK1, 82%; in the test on RIOK2 it was 100%; with RIOK3 it was 69%; in the test with RIPK1, 96%. In addition, the “Percent Control” value came to 83% in the test with RIPK2; 86% with RIPK4; 48% in the test with RIPK5; 83% with ROCK1; 69% in the test on ROCK2; 76% in the test with ROS1. Besides, the “Percent Control” value in [1] was 96%; in [2], 85%; in test [3], 100%; in test [4], 100%; in test [5], 100%; in test [6], 92%. In addition, the figures for the “Percent Control” value in test [7] and in test [8] were 52% and 89%, respectively.
